Structures are written as SMILES. Values joined by “and” are separate entries in the source; they are usually repeats but may differ in a detail not shown here. Identical values can stand only once. A number with no mark means an inactive call.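 How the source made its calls: active means differentiation response of at least 50%, scaled between solvent and reference control, from cells with both markers; inactive means the rest.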

A short description of the assay: promoters of myeloid differentiation in arrested cells, primary screen, cell-based, GFP/MAC1 double positive, flow cytometry, validation set (AID 588685).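 Further: compound exposure lasts four days before antibody staining and flow analysis; 0% = DMSO wells and 100% = 5 µM fulvestrant positive control.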 The settings on record: ER-HoxA9 marrow cells, stronger effect = higher value, normalized: vehicle 0, fulvestrant 100.
As to `COc1cc(C2NCCc3c2[nH]c2ccccc32)ccc1OC(C)C` (stereo unspecified), the differentiation response is -10.4%.

Regarding `O=C(CSCc1ccccc1)NCCCN1CCOCC1`, the differentiation response was -14.8%.

Turning to `O=C(N1CCCCC1)C1(c2ccccc2)CCOCC1`, the differentiation response is -24.8%.

Turning to `CCCC(=O)O[C@]1(C(=O)COC(C)=O)CC[C@H]2[C@@H]3C[C@H](F)C4=CC(=O)C=C[C@]4(C)[C@@]3(F)[C@@H](O)C[C@@]21C`, the differentiation response is 1.93%.

On to `O=c1ccc2c(o1)/C(=C/C=C(Cl)Cl)CCC2`, for which the differentiation response was -10.4%.

`COc1cc(Cc2cnc(N)nc2N)cc(OC)c1OC`: the differentiation response was 0.24% and -3.43%.

On to `O=C(CC(NC(=O)OCc1ccccc1)C(=O)O)OCc1ccccc1` (stereo unspecified), for which the differentiation response was -2.69%.

For `O=c1c(-c2ccccc2)c(O)c2cccc3c2n1CCC3`, the differentiation response is -12.9%.

Turning to `O=C(O)C1CCN(C(=O)COc2ccc3c4c(c(=O)oc3c2)CCC4)CC1`, the differentiation response was -1.05%.

Regarding `CCOC(=O)c1cccc(P(C)(C)=O)c1`, the differentiation response was 6.11%.

Take `O=C(O)c1cc2cc(F)ccc2[nH]1`: the differentiation response is -1.71%.

As to `O=C(O)c1ccccc1C(=O)OCCCCOC(=O)c1ccccc1C(=O)O`, the differentiation response was 4.15%.

As for `Cn1nc(-c2ccc(Cl)cc2)nc2c(=O)n(C)c(=O)nc1-2`, the differentiation response was -4.99%.

With `O=c1[nH]c(=O)n([C@H]2C[C@H](O)[C@@H](CO)O2)cc1C(F)(F)F`, the differentiation response was -1.71%.

On to `COc1ccc(-c2cc(C(=O)N3CCOCC3)c3cc(C)ccc3n2)cc1`, for which the differentiation response is 9.79%.

As for `Cc1ccc2c(c1)c1c3n2CCCN(Cc2ccccc2)C3CCC1` (stereo unspecified), the differentiation response is 8.8%.

Source of the values: PubChem BioAssay.
